SMILES strings stand for the structures. “And” between values parts separate entries of the source, which are not always exact repeats. Identical values can stand only once. The source made the active and inactive calls.

Assay [1] can be described thus: binders of probe aFSTL3 on microarray, primary screen, stem cell growth factor project, biochemical, small-molecule microarray, fluorescence 635/667 (AID 1064).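 Also: measures binding of the biotinylated anti-FSTL3 antibody to printed compounds.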 The settings on record: higher = more signal.
The nature of assay [2]: binders from COS7 lysate, DM2A8 probe, primary screen, torsin A project, cell lysate, small-molecule microarray, fluorescence 635/667 (AID 1065). The settings on record: higher = more signal, COS7 lysate expressing mutant human TOR1A.
The nature of assay [3]: binders of probe aFGF2 on microarray, primary screen, stem cell growth factor project, biochemical, small-molecule microarray, fluorescence 635/667 (AID 1067).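 Also: measures binding of biotinylated aFGF2 protein to printed compounds on slides; z-score merges feature fluorescence and signal-to-noise across triplicate slides.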 The settings on record: higher = more signal.
A short description of assay [4]: binders of probe aFGF10 on microarray, primary screen, stem cell growth factor project, biochemical, small-molecule microarray, fluorescence 635/667 (AID 1071).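 Also: score merges 667 nm spot intensity and signal to noise from triplicate slides.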 The settings on record: higher = more signal.
The target in assay [5] is Neurogenic locus notch homolog protein 2 (Homo sapiens) (UniProt Q04721). The assay is described as follows: Notch2 binders on small-molecule microarrays, primary screen, biochemical, small-molecule microarray, 635 nm fluorescence, stem cell growth factors (AID 1073). The settings on record: Notch2 binding, higher = more signal.
For assay [6], the target named is Pro-neuregulin-1, membrane-bound isoform (Homo sapiens) (UniProt Q02297). Description: NRG1 binders on small-molecule microarrays, primary screen, psychiatric disease protein project, biochemical, small-molecule microarray, fluorescence 635/667 (AID 1075).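 Also: score combines 667 nm spot fluorescence with signal to noise.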 The settings on record: NRG1 binding, 635 nm fluorescence, higher = more signal.
The test system of assay [7] is Neuregulin-1 EGF-like domain. Description: binders of neuregulin-1 EGF-like domain, primary screen, biochemical, small-molecule microarray, 635 nm fluorescence (AID 1081).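 Also: binding of the protein to compounds printed on small-molecule microarray slides.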 The settings on record: small-molecule microarray binding, higher = more signal.
The nature of assay [8]: FRG1 promoter luciferase signal modulators, primary screen, FRG1 inhibition for FSHD, cell-based, C2C12 myotubes, firefly/Renilla luciferase, luminescence (AID 1084). The settings on record: higher = more signal, called active from +8 up or from −8 down.
A short description of assay [9]: binders of probe aFST on microarray, primary screen, stem cell growth factor project, biochemical, small-molecule microarray, fluorescence 635/667 (AID 1086).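 Also: score merges 667 nm fluorescence with signal-to-noise of each printed compound spot.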 The settings on record: higher = more signal.
A short description of assay [10]: binders of probe aHhip on microarray, primary screen, stem cell growth factor project, biochemical, small-molecule microarray, fluorescence 635/667 (AID 1087).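 Also: score merges spot fluorescence at 667nm with spot signal to noise ratio.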 The settings on record: higher = more signal.
Assay [11] has as its system PRMT1 (protein arginine N-methyltransferase 1). The assay is described as follows: PRMT1 binders on small-molecule microarrays, primary screen, biochemical, small-molecule microarray, 635 nm fluorescence (AID 1088).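 Also: binding of Prmt1 protein to compounds spotted on small-molecule microarray slides.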 The settings on record: small-molecule microarray binding, higher = more signal.
Assay [12] is described as follows: yeast growth modulation, basal conditions, primary screen, YJM789 clinical isolate, OD600, 24 h (AID 1089).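 Also: growth of clinical yeast isolate S. cerevisiae YJM 789 seeded 1000 cells per well; test concentration not given here.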 The settings on record: S. cerevisiae YJM789 growth, higher = more signal, called active from +8 up or from −8 down.
A short description of assay [13]: fission yeast growth modulation, primary screen, strain 972, OD600, 24 h, no modulator (AID 1090).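 Also: basal condition with compound alone and no growth modifier present; test concentration not given here.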 The settings on record: S. pombe 972 growth, higher = more signal, called active from +8 up or from −8 down.
Assay [14] is described as follows: S. cerevisiae growth modulation with rapamycin, primary screen, strain BY4716, OD600, 96 h (AID 1091). Also: test concentration not given here. The settings on record: higher = more signal, called active from +8 up or from −8 down.
Assay [15] deals with Torsin-1A-interacting protein 2 (Homo sapiens) (UniProt Q8NFQ8). The assay is described as follows: LULL1 binders on small-molecule microarray, primary screen, cell lysate, human LULL1 lysate, 635/667 nm fluorescence (AID 1092).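 Also: probe is lysate of COS7 cells overexpressing human LULL1; score merges per-feature 667 nm fluorescence with signal-to-noise.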 The settings on record: hLULL1 lysate binding, 635 nm fluorescence, higher = more signal.
Assay [16] can be described thus: E. coli growth modulation, two-sided OD650, primary screen, E. coli filamentation project, strain DRC41, 24 h (AID 1093).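 Also: MC1000 strain lacking acrAB efflux and sulA so SOS filamentation is blocked; test concentration not given here.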 The settings on record: OD650, 24 h, higher = more signal, called active from +8 up or from −8 down.
Assay [17] in a line: small-molecule microarray binders of probe aLefty2, primary screen, biochemical, biotinylated probe, 635/667 nm fluorescence (AID 1094).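 Also: score merges spot fluorescence near 667 nm with spot signal-to-noise ratio.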 The settings on record: higher = more signal.
The subject of assay [18] is Noggin (protein binding on small-molecule microarray). Description: Noggin binders on small-molecule microarray, primary screen, biochemical, 635/667 nm fluorescence (AID 1095).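 Also: score merges 667 nm feature fluorescence with signal to noise over triplicate slides.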 The settings on record: 635 nm fluorescence, higher = more signal.
Assay [19] deals with Neurogenic locus notch homolog protein 3 (Homo sapiens) (UniProt Q9UM47). Description: NOTCH3 binders on small-molecule microarray, primary screen, biochemical, 635/667 nm fluorescence (AID 1096). The settings on record: NOTCH3 binding, 635 nm fluorescence, higher = more signal.
Assay [20] can be described thus: small-molecule microarray binders of probe aEGFR, primary screen, biochemical, biotinylated probe, 635/667 nm fluorescence (AID 1097).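 Also: probe is a biotinylated anti-EGFR antibody binding compounds printed on slides; score combines fluorescence near 667 nm and signal to noise of each spot.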 The settings on record: higher = more signal.

Pro-neuregulin-1, membrane-bound isoform (Homo sapiens), sequence (Q02297 whole entry, looked up, the tested form may be a part, canonical isoform): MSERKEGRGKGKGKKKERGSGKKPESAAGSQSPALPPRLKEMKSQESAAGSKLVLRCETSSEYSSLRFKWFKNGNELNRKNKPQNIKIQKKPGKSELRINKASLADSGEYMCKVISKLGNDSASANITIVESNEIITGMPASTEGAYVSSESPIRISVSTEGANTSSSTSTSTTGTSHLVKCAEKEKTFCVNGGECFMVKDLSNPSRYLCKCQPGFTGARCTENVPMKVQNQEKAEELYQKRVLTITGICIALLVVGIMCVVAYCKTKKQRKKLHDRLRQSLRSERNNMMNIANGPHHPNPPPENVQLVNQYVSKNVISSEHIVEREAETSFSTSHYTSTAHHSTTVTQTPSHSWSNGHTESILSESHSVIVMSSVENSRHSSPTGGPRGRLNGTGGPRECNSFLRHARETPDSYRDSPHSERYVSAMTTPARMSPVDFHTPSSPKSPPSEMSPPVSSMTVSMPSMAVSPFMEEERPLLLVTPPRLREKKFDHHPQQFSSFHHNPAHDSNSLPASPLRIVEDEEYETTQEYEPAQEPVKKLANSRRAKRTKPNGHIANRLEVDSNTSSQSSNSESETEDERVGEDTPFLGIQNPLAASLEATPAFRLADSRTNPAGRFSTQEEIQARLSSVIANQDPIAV
Neurogenic locus notch homolog protein 3 (Homo sapiens), sequence (Q9UM47 whole entry, looked up): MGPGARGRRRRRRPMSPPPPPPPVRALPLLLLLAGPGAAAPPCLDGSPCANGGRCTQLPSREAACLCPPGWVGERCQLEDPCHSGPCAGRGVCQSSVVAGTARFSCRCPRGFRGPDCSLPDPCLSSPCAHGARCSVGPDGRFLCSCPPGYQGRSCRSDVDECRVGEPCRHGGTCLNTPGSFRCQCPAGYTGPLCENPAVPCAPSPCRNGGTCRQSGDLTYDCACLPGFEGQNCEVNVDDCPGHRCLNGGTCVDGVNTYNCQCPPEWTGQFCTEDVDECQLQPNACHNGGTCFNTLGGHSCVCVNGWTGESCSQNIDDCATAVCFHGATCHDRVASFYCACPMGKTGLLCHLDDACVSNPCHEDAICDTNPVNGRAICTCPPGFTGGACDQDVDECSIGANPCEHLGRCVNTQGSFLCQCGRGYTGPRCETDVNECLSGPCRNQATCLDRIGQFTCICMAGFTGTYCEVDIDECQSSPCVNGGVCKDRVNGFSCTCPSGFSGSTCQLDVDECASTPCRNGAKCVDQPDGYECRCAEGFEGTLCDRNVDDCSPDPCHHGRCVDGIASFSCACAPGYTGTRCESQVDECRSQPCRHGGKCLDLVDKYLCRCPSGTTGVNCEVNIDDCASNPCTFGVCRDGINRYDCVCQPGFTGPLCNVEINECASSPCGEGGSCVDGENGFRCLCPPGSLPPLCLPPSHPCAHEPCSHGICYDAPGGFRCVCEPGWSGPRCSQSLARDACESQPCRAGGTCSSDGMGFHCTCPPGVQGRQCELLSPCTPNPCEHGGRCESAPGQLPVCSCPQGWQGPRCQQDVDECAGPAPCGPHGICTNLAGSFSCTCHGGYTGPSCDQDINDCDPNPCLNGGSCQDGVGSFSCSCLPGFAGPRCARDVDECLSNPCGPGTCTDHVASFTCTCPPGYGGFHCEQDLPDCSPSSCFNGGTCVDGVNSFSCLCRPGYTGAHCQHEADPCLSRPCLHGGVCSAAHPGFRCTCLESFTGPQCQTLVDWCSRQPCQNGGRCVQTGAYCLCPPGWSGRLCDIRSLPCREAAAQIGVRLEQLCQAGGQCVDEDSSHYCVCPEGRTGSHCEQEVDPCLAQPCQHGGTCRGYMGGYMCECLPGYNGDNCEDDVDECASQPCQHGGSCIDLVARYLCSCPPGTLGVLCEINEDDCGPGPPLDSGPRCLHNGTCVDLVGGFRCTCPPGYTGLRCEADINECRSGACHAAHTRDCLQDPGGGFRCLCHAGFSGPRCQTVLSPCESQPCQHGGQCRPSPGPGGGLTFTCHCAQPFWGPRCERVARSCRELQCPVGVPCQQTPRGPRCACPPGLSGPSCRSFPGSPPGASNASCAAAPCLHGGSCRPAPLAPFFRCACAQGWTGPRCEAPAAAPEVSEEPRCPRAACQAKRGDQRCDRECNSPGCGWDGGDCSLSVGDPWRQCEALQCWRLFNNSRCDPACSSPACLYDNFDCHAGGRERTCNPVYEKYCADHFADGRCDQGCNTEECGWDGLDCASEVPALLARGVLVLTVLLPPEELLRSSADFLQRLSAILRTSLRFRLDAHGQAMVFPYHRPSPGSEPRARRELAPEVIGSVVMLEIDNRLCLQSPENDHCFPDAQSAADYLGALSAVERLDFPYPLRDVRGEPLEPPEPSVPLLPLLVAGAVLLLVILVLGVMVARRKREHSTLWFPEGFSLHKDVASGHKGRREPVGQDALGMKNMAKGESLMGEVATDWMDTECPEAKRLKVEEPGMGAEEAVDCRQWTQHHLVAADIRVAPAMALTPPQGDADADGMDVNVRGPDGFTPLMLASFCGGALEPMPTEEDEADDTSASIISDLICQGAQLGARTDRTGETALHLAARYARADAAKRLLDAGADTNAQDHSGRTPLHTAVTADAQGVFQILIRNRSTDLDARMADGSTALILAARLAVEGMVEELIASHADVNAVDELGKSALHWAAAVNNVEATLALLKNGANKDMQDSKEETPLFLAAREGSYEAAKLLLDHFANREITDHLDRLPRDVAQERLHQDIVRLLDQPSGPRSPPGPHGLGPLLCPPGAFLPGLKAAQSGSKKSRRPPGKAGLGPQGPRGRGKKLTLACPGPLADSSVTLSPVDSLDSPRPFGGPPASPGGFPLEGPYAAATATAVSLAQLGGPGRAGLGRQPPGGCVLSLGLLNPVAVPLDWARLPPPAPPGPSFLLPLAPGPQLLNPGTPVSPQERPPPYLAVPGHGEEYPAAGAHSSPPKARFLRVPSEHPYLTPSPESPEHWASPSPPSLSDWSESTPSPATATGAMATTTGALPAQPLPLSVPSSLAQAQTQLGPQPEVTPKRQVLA
Torsin-1A-interacting protein 2 (Homo sapiens), sequence (Q8NFQ8 whole entry, looked up): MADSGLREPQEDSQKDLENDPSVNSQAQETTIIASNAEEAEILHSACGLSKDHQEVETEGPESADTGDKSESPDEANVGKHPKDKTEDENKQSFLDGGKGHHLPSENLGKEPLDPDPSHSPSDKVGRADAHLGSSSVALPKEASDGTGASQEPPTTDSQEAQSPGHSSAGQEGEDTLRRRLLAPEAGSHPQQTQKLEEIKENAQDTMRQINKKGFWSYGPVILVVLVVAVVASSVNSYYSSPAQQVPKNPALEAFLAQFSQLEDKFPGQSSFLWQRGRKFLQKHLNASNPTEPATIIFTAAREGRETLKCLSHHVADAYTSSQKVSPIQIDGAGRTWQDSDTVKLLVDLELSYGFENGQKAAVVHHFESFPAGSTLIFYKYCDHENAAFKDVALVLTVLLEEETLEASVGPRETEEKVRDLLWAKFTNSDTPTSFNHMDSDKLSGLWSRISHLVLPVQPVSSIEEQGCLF

For the compound `C=CCN(CCCC)C(=O)C(c1cccs1)N(C(=O)/C=C\C(=O)O)c1ccc(CCO)cc1` (stereo not given), the composite z-score in assay [1] was 0.655 and 1.21; in assay [2], 0.005 and 0.531; in assay [3], -0.0493 and -0.166; in [4] it was 0.115 and -1.62; in assay [5], -1.83 and -2.34; in assay [6], 0.863 and -0.409. Moreover, the composite z-score is 0.867 and -0.0384 in assay [7]; -0.498 and -1.07 in [9]; -0.137 and -0.296 in [10]; -1.13 and -0.631 in [11]; 0.413 and 0.484 in assay [15]; 0.0113 and -0.145 in assay [17]. Besides, the composite z-score in assay [18] was -2.58 and -3.71; in assay [19] it was -1.26 and -0.946; in assay [20] it was -0.315 and -0.346. In addition, the z-score is 1.61 (inactive) and 1.37 (inactive) in assay [8]; -0.924 (inactive) and 0.0434 (inactive) in assay [12]; -0.13 (inactive) and -0.354 (inactive) in assay [13]; 0.161 (inactive) and 0.541 (inactive) in assay [14]; 0.0144 (inactive) and -0.312 (inactive) in assay [16].

As for `CCOC(=O)[C@@H]1CC2O[C@]23C[C@@H]1C(=O)N1CCC[C@@H]1[C@H]3O[Si](C)(C)C(C)(C)C` (stereo not given in full), the composite z-score in assay [1] is -0.224 and -0.287; in [2], -0.457 and -0.0006; in assay [3], -0.238 and -0.0048; in assay [4] it was -0.235 and -0.144; in assay [5], -1.08 and -0.312; in assay [6] it was -0.737 and -0.343. The composite z-score is -1.07 and -0.585 in assay [7]; -0.378 and 0.223 in assay [9]; -0.207 and -0.231 in [10]; -1.64 and -0.147 in [11]; -1.04 and 0.179 in assay [15]; -0.357 and -0.0163 in assay [17]. Further, the composite z-score in assay [18] is -0.355 and 0.12; in assay [19], -0.868 and -0.199; in [20], -0.12 and -0.0314. The z-score in [8] is -0.304 (inactive) and 0.333 (inactive); in assay [12] it was -0.418 (inactive) and -1.22 (inactive); in assay [13], -1.05 (inactive) and -0.791 (inactive); in assay [14] it was -0.435 (inactive) and -0.321 (inactive); in assay [16], -0.458 (inactive) and -0.86 (inactive).

Consider `CC(C)OC(=O)C=C1C[C@@H](c2ccccc2)O[C@@H](c2ccccc2)O1`, for which the composite z-score in assay [1] was -0.682 and -0.0971; in [2], 0.935 and 1.2; in assay [3], -0.0695 and 0.0305; in assay [4], 1.04 and 1.05; in assay [5], 1.45 and 1.59; in assay [6] it was 0.482 and 1.23. Besides, the composite z-score in assay [7] was 1.1 and 1.18; in [9], 0.904 and 0.743; in assay [10], 0.194 and 0.126; in [11], 1.5 and 1.54; in assay [15], 3.33 and 3.12; in assay [17], 0.0528 and 0.269. For the same compound, the composite z-score in assay [18] is 1.09 and 0.798; in assay [19], 1.09 and 1.13; in assay [20] it was 0.302 and 0.366. Moreover, the z-score in assay [8] is -0.778 (inactive) and -0.828 (inactive); in [12] it was -0.023 (inactive) and 0.548 (inactive); in assay [13], -4.66 (inactive) and -7.08 (inactive); in [14], -0.793 (inactive) and 0.632 (inactive); in assay [16] it was 0.551 (inactive) and 0.884 (inactive).

For `C=C[C@@H](OC)[C@H](O)c1ccc(OC)c(O)c1`, the composite z-score in [1] is -0.407 and 0.724; in [2] it was 0.415 and -0.675; in assay [3] it was 0.177 and -0.175; in assay [4], 0.0573 and -1.49; in assay [5] it was 0.113 and -0.602; in assay [6], -0.44 and -0.559. Moreover, the composite z-score in [7] was 0.225 and -0.758; in assay [9], -0.209 and -0.844; in [10], -0.0994 and -0.296; in assay [11], 0.852 and -0.645; in assay [15], -0.1 and -0.81; in assay [17] it was -0.17 and -0.109. Besides, the composite z-score in assay [18] was 0.941 and 0.0939; in assay [19], -0.233 and -1.14; in assay [20], -0.277 and -0.33. The z-score in assay [8] was 0.0163 (inactive) and -0.152 (inactive); in [12], -0.722 (inactive) and -0.94 (inactive); in [13], -0.322 (inactive) and -0.469 (inactive); in assay [14] it was -0.116 (inactive) and -0.423 (inactive); in assay [16] it was 0.77 (inactive) and 1.76 (inactive).

For `C=CCN(CCCC)C(=O)C1N(c2ccc(CCO)cc2)C(=O)C2C(C(=O)O)C3C=CC21O3` (stereo not given), the composite z-score in [1] was 0.508 and 1.27; in [2], -1.1 and -1.66; in assay [3] it was -0.156 and -0.061; in assay [4], -0.883 and 0.807; in [5], -1.32 and -0.91; in [6] it was -1.32 and -0.402. In addition, the composite z-score in assay [7] is -0.493 and 0.201; in assay [9] it was -0.951 and -1.03; in [10], -0.48 and -0.137; in assay [11], 0.0734 and -0.79; in assay [15] it was -1.07 and 0.53; in assay [17], 0.113 and 0.0553. For the same compound, the composite z-score was -2.44 and -3.58 in assay [18]; -1.38 and -1.27 in assay [19]; -0.226 and -0.317 in assay [20]. Further, the z-score is -0.267 (inactive) and 1.68 (inactive) in assay [8]; -0.844 (inactive) and -0.115 (inactive) in assay [12]; -0.261 (inactive) and -0.527 (inactive) in [13]; -0.0659 (inactive) and 0.252 (inactive) in assay [14]; 1.13 (inactive) and 2.05 (inactive) in [16].

For the compound `COC(=O)[C@@]1(Cc2ccccc2)[C@H]2c3cc(C(=O)N(C)C)n(C[C@H](O)CO)c3C[C@H]2CN1C(=O)c1ccccc1`, the composite z-score was 0.323 and 0.439 in assay [1]; -0.347 and 0.188 in assay [2]; 0.0002 and -0.0065 in assay [3]; 0.122 and 0.158 in assay [4]; 1.15 and 1.53 in assay [5]; 2.1 and 2.01 in assay [6]. Further, the composite z-score was 1.47 and 1.03 in [7]; 0.606 and 0.955 in assay [9]; 0.174 and 0.192 in [10]; -0.576 and -0.197 in assay [11]; 3.69 and 2.3 in assay [15]; -0.052 and 0.0305 in [17]. The composite z-score is -0.634 and -0.737 in [18]; -0.349 and -0.0109 in [19]; -0.228 and 0.0395 in [20]. Also, the z-score in [8] was 1.92 (inactive) and 0.827 (inactive); in assay [12], 0.745 (inactive) and 0.53 (inactive); in assay [13], -0.421 (inactive) and 0.883 (inactive); in [14] it was 0.565 (inactive) and 0.696 (inactive); in assay [16] it was -0.527 (inactive) and -0.856 (inactive).

With `COC(=O)C1=C(C)N(Cc2ccccc2)[C@]23O[C@](C(=O)OC)(C(=O)N2[C@@H]1c1ccccc1)[C@H]1C(=O)N(C)C(=O)[C@H]13`, the composite z-score is -0.342 and -0.556 in assay [1]; 0.117 and 0.134 in assay [2]; -0.137 and -0.0212 in assay [3]; 0.566 and 0.842 in assay [4]; 0.585 and 0.405 in assay [5]; 1.14 and -0.0494 in assay [6]. Besides, the composite z-score in assay [7] is 1.17 and 0.892; in [9], 0.271 and 0.2; in assay [10], 0.0439 and -0.121; in assay [11], 1.42 and 0.289; in assay [15], 1.9 and 0.741; in assay [17], -0.0831 and -0.125. The composite z-score was 1.35 and 0.752 in [18]; 0.877 and 0.903 in assay [19]; -0.0967 and 0.128 in assay [20]. Moreover, the z-score is -0.564 (inactive) and 0.0169 (inactive) in assay [8]; -0.458 (inactive) and -0.907 (inactive) in assay [12]; -0.0692 (inactive) and -1.06 (inactive) in [13]; 0.609 (inactive) and -0.776 (inactive) in assay [14]; 1.12 (inactive) and 0.684 (inactive) in assay [16].

Values taken from PubChem BioAssay.
